In PubChem BioAssay (EPA / NIEHS):
Results filed as inconclusive are left out. Active and inactive are the calls of the source. The calls were made as follows: active = hit-call score of the fitted dose curve at least 0.9, where 1 is the maximum; inconclusive = response in the unintended direction; inactive = score below 0.9.

These compounds were tested against human Constitutive Androstane Receptor (CAR), NR1I3 (gene 9970) (UniProt Q14994) (assay: NVS_NR_hCAR_Antagonist: NovaScreen (NVS) Nuclear Receptor Binding Assay for human Constitutive Androstane Receptor Antagonism (CAR) (AID 2283344)).
Summary of the method: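 Single 25 uM duplicate primary screen, with concentration-series follow-up on actives. Cell-free binding format run in antagonist mode, TR-FRET signal taken 1 h post-dose; activity is signal loss relative to DMSO.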

Sequence of human Constitutive Androstane Receptor (CAR), NR1I3 (gene 9970) (Q14994 whole entry, looked up): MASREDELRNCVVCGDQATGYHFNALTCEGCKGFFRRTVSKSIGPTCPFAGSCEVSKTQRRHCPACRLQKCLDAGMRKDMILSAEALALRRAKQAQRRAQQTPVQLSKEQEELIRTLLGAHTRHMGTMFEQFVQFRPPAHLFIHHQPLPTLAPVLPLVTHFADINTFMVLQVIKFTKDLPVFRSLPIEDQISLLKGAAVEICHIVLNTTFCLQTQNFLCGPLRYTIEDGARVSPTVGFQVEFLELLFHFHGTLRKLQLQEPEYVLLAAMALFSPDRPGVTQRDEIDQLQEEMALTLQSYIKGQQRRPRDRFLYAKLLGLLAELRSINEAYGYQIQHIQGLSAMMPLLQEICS

| Compound | outcome |
| --- | --- |
| C=C(C)CN(CC)c1c([N+](=O)[O-])cc(C(F)(F)F)cc1[N+](=O)[O-] | inactive |
| CC(C)C1(C)N=C(c2ncccc2C(=O)O)NC1=O (centres undefined) | inactive |
| CCC(C)n1c(=O)[nH]c(C)c(Br)c1=O (centres undefined) | inactive |
| CCOc1nc(F)cc2nc(S(=O)(=O)Nc3c(Cl)cccc3Cl)nn12 | inactive |
| COC(=O)NS(=O)(=O)c1ccc(N)cc1 | inactive |
| CCOc1cc(C(C)(C)C)ccc1C1COC(c2c(F)cccc2F)=N1 (centres undefined) | inactive |

These compounds were tested against chimpanzee Androgen Receptor (AR), AR (gene 747460) (UniProt O97775) (assay: NVS_NR_cAR: NovaScreen (NVS) Nuclear Receptor Binding Assay for chimpanzee Androgen Receptor (AR) (AID 2283346);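 also: radioligand displacement from AR measured by scintillation counting in a cell-free assay; a loss of bound radioligand signal versus DMSO counts as binding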).
Summary of the method: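 Radioligand binding to chimpanzee AR expressed in Sf9/Sf21 cells, cell-free, measured 72 h after dosing by lysate-based scintillation counting. Loss of signal vs DMSO; initial duplicate screen at 25 uM, actives retested in concentration series.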

Sequence of chimpanzee Androgen Receptor (AR), AR (gene 747460) (O97775 whole entry, looked up): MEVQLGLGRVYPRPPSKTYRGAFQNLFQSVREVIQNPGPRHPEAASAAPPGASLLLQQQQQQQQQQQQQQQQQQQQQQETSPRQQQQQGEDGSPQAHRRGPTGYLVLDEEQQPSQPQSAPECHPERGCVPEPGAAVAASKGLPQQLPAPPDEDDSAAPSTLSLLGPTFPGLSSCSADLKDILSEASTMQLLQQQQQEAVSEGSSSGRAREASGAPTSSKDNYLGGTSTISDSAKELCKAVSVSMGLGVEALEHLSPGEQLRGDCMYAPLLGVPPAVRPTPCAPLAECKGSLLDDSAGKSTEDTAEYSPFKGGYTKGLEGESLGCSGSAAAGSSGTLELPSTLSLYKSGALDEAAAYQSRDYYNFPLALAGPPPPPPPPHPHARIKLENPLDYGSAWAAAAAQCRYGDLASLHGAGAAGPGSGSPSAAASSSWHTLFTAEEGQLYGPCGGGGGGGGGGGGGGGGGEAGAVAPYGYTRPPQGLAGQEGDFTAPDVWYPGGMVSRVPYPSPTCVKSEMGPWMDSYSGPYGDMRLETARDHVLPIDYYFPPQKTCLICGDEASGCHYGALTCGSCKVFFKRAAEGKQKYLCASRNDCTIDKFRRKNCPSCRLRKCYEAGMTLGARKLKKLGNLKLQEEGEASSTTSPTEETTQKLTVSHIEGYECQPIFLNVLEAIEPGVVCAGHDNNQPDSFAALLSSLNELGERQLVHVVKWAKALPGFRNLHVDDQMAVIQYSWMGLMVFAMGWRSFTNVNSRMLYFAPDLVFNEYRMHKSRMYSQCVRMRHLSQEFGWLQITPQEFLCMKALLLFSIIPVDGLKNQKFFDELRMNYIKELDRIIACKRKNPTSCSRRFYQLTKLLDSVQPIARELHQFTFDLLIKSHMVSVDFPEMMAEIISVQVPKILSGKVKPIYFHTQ

| Compound | AC50 | outcome |
| --- | --- | --- |
| CC1(C)CCC(=Cc2ccc(Cl)cc2)C1(O)Cn1cncn1 (centres undefined) | 0.672 µM (active) | – |
| C=C(C)CN(CC)c1c([N+](=O)[O-])cc(C(F)(F)F)cc1[N+](=O)[O-] | – | inactive |
| CS(=O)(=O)c1ccc(C(=O)C2C(=O)CCCC2=O)c([N+](=O)[O-])c1 | 17.6 µM (active) | – |

These compounds were tested against Estrogen receptor (Homo sapiens) (UniProt P03372) (assay: OT_ER_ERaERa_1440: Odyssey Thera (OT) 24-hour HEK293T Protein-Complementation Assay for Estrogen Receptor-alpha/-alpha Homodimer (AID 2283349);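 also: hits raise fluorescence above DMSO for agonists and antagonists alike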).
Summary of the method: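 Cells (HEK293T) carrying the fragment-tagged ERα LBD (aa 310-547) pair are treated with chemical for 24 hours. Nuclear and/or cytoplasmic fluorescence is then quantified on a laser scanning cytometer. Activity is scored as signal gain against DMSO.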

Sequence of Estrogen receptor (Homo sapiens) (P03372 whole entry, looked up, the tested form may be a part): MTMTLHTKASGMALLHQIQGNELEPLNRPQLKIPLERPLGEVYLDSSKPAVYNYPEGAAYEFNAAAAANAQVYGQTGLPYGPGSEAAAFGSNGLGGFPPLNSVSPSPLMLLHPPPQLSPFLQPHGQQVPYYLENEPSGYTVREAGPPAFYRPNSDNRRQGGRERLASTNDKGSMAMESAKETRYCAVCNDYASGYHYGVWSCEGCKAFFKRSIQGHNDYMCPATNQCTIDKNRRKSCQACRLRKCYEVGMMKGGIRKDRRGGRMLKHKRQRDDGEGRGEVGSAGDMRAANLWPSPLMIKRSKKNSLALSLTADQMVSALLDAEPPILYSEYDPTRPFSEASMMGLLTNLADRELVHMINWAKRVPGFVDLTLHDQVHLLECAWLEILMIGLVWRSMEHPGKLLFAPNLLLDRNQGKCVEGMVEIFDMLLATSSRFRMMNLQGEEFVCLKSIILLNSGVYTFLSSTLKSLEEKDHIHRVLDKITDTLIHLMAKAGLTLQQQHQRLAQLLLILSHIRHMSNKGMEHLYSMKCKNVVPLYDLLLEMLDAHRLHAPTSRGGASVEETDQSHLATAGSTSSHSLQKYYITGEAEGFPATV

| Compound | outcome |
| --- | --- |
| CCNC(=O)NC(=O)C(C#N)=NOC | inactive |
| COCc1cnc(C2=NC(C)(C(C)C)C(=O)N2)c(C(=O)O)c1 (centres undefined) | inactive |
| C=C(C)CN(CC)c1c([N+](=O)[O-])cc(C(F)(F)F)cc1[N+](=O)[O-] | inactive |
| Cc1cc(C)nc(Nc2ccccc2)n1 | inactive |
| CO/N=C(/C1=NOCCO1)c1ccccc1Oc1ncnc(Oc2ccccc2Cl)c1F | inactive |
| Clc1cccc(C(Cl)(Cl)Cl)n1 | inactive |
| CCCC(=NOCC)C1=C(O)CC(CC(C)SCC)CC1=O (centres undefined) | inactive |
| CC(C)N1C(=O)c2ccccc2NS1(=O)=O | inactive |
| Cc1cnc(C2=NC(C)(C(C)C)C(=O)N2)c(C(=O)O)c1 (centres undefined) | inactive |
| CC(C)Nc1nc(Cl)nc(NC(C)C)n1 | inactive |
| CCOc1nc(C(Cl)(Cl)Cl)ns1 | inactive |
| CS(=O)(=O)c1ccc(C(=O)C2C(=O)CCCC2=O)c([N+](=O)[O-])c1 | inactive |
| COC(=O)NC(=S)Nc1ccccc1NC(=S)NC(=O)OC | inactive |
| Nc1c(Cl)c(F)nc(OCC(=O)O)c1Cl | inactive |
| CCC(C)n1c(=O)[nH]c(C)c(Br)c1=O (centres undefined) | inactive |
| CC1(C)CON(Cc2ccccc2Cl)C1=O | inactive |
| N#CN=C1SCCN1Cc1ccc(Cl)nc1 | inactive |
| Cc1ccc(N=CN(C)C=Nc2ccc(C)cc2C)c(C)c1 | inactive |
| CCOc1cc(C(C)(C)C)ccc1C1COC(c2c(F)cccc2F)=N1 (centres undefined) | inactive |
| COc1cc(OC)nc(NC(=O)NS(=O)(=O)c2ncccc2OCC(F)(F)F)n1 | inactive |
